Results reported in PubChem BioAssay AID1259343 (VanderVen Lab, College of Veterinary Medicine, Cornell …, 2017).
Hit rate of the full screen: of about 6,200 compounds, about 2,900 (47%) were called active. Rule as the data show it: active = inhibition above about 50%; inactive = the rest. So high a share suggests a set chosen from earlier hits. The list shows a part of the results.

Test: Mycobacterium tuberculosis growth inhibition, primary screen (AID 1259343)
Conditions: inhibition: at 10 µM, hits give high values; outcome: 10 uM

**Q.** For `Cc1ccc(C(=O)N2CCCC(C(=O)c3cccc4ccccc34)C2)s1` (stereo unspecified), which inhibition is on record?
**A.** Its inhibition is 11.3% (inactive).

**Q.** For `CCOC(=O)c1nn(-c2ccccc2)c(=O)cc1NC(=O)c1ccc(C(C)(C)C)cc1`, which inhibition is on record?
**A.** Its inhibition is -13.4% (inactive).

**Q.** Which inhibition does the source give for `CCc1cc(=O)[nH]c(-n2nc(C)cc2NC(=O)C2c3ccccc3Oc3ccccc32)n1` here?
**A.** Its inhibition is 101% (active).

**Q.** Which inhibition does the source give for `Fc1ccc(CN2CCC(Cc3ccc(-c4ccccc4)cc3)CC2)cc1C(F)(F)F` here?
**A.** Its inhibition is 59% (active).

**Q.** For `CS(=O)(=O)c1ccc(CCNc2ccc(Cl)c(C#N)n2)cc1`, which inhibition is on record?
**A.** Its inhibition is 24.5% (inactive).

**Q.** For `CCOC(=O)Cn1c(=NC(=O)c2cc(C)no2)sc2cc(Cl)ccc21`, which inhibition is on record?
**A.** The inhibition was -4.33% (inactive).

**Q.** With `Cc1ccc(NC(=O)N2CCN(CCCOC(c3ccc(Cl)cc3)c3ccc(Cl)cc3)CC2)cc1` as the compound, how does the inhibition read?
**A.** The inhibition was -2.85% (inactive).

**Q.** For `CN(C)C=Nc1ccc(OC(F)F)c(Cl)c1`, which inhibition is on record?
**A.** Its inhibition is 92% (active).

**Q.** Which inhibition does the source give for `C=C=C/C=C/C=C\Oc1ccc(CO)cc1O/C=C\C=C\C=C=C` here?
**A.** The inhibition was 88.7% (active).

**Q.** Which inhibition does the source give for `O=C(O)CCc1nc2ccccc2oc1=O` here?
**A.** The inhibition was 67.4% (active).

**Q.** For `CCCc1cc(=O)[nH]c(-n2nc(C)cc2N)n1`, which inhibition is on record?
**A.** Its inhibition is 101% (active).

**Q.** With `CCCN(CC1CC1)c1oc(-c2ccc(F)cc2)nc1C#N` as the compound, how does the inhibition read?
**A.** Its inhibition is 12.7% (inactive).

**Q.** With `CCCc1nc2oc3ccccc3c(=O)c2c(=O)n1-c1ccc(C)cc1` as the compound, how does the inhibition read?
**A.** Its inhibition is -28% (inactive).

**Q.** For `Cc1cc(Cn2ccnc2-c2cc3ccc(F)cc3[nH]c2=O)on1`, which inhibition is on record?
**A.** The inhibition was -7.89% (inactive).

**Q.** Which inhibition does the source give for `Cc1[nH]nc(C(=O)N(Cc2cccc(F)c2)CC2CCCO2)c1Br` (stereo unspecified) here?
**A.** Its inhibition is -6.44% (inactive).

**Q.** Which inhibition does the source give for `O=C(NCCC12CC3CC(CC(C3)C1)C2)C12CC3CC(CC(C3)C1)C2` here?
**A.** The inhibition was -25.6% (inactive).

**Q.** For `COc1cc(C(=O)C=Cc2ccc(OC(F)F)cc2)ccc1O`, which inhibition is on record?
**A.** Its inhibition is 17.6% (inactive).

**Q.** For `Cc1cc(Br)ccc1NC(=O)c1ccc([N+](=O)[O-])o1`, which inhibition is on record?
**A.** The inhibition was 38.1% (inactive).

**Q.** With `Oc1ccc(Nc2nc3nonc3nc2Nc2cccc(Br)c2)cc1` as the compound, how does the inhibition read?
**A.** The inhibition was 49.2% (inactive).

**Q.** Which inhibition does the source give for `CC(C)(C)c1csc(NC(=O)C23CC4CC(CC(C4)C2)C3)n1` here?
**A.** The inhibition was 61.1% (active).

**Q.** Which inhibition does the source give for `Cc1ccc(/C=N\Nc2nc(-c3ccc4c(c3)OCCO4)cs2)cc1` here?
**A.** Its inhibition is -51.4% (inactive).

**Q.** For `COc1cccc(C=CC(=O)c2cccc(N3CCOCC3)c2)c1`, which inhibition is on record?
**A.** Its inhibition is 44.4% (inactive).

**Q.** For `COc1ccc(CC2CN(C/C=C/c3ccccc3)CCO2)cc1` (stereo unspecified), which inhibition is on record?
**A.** The inhibition was 41.6% (inactive).

**Q.** For `CCC1CCC(=NNC(=O)c2ccc(COc3ccccc3)cc2)CC1` (stereo unspecified), which inhibition is on record?
**A.** Its inhibition is 97.1% (active).

**Q.** For `Cc1ccc(NC(=O)C(C)OC(=O)c2cccc(C)c2C)cc1` (stereo unspecified), which inhibition is on record?
**A.** The inhibition was 18.8% (inactive).

**Q.** Which inhibition does the source give for `O=C(C=Cc1cccs1)NC1CCCCC1` here?
**A.** The inhibition was 37% (inactive).

**Q.** Which inhibition does the source give for `NC(Cc1cnc[nH]1)C(=O)Nc1ccc2ccccc2c1` (stereo unspecified) here?
**A.** The inhibition was 72.9% (active).

**Q.** Which inhibition does the source give for `COC(=O)c1ccc(C(=O)NNc2nc3c(C)cccc3s2)cc1` here?
**A.** The inhibition was 99.7% (active).

**Q.** For `c1ccc(CCCc2nc(-c3ccccn3)no2)cc1`, which inhibition is on record?
**A.** Its inhibition is 30.6% (inactive).

**Q.** Which inhibition does the source give for `CCCn1cc(SCC(=O)N2CCc3ccccc32)c2ccccc21` here?
**A.** Its inhibition is 16.9% (inactive).

**Q.** With `CCc1ncc(CN2CCCC(C(=O)Nc3cccc(-c4ccc(F)cc4)c3)C2)cn1` (stereo unspecified) as the compound, how does the inhibition read?
**A.** The inhibition was 77% (active).

**Q.** With `Cc1cc(NC(=O)c2ccco2)n(-c2nc3c(c(=O)[nH]2)CCC3)n1` as the compound, how does the inhibition read?
**A.** The inhibition was 101% (active).

**Q.** With `Fc1ccc(-n2cc(-c3ccnc(NCc4ccco4)n3)cn2)cc1` as the compound, how does the inhibition read?
**A.** The inhibition was 18.7% (inactive).

**Q.** With `Cc1cccc(-c2ccc(NC(=O)C3CCN(Cc4cnc(N(C)C)s4)CC3)cc2)c1` as the compound, how does the inhibition read?
**A.** The inhibition was 88.2% (active).

**Q.** Which inhibition does the source give for `O=C(NNc1c(Cl)cc(Cl)cc1Cl)C1CCC1` here?
**A.** Its inhibition is 47.8% (inactive).

**Q.** For `OCC1(Cc2ccccc2)CCN(Cc2cc3ccccc3s2)CC1`, which inhibition is on record?
**A.** Its inhibition is 30.1% (inactive).

**Q.** Which inhibition does the source give for `O=C(Nc1ccc2ccccc2n1)C1CC2CCC1C2` (stereo unspecified) here?
**A.** The inhibition was 45.8% (inactive).

**Q.** With `COc1ccc(Nc2ccc(Nc3ccc([N+](=O)[O-])cc3[N+](=O)[O-])cc2)cc1` as the compound, how does the inhibition read?
**A.** Its inhibition is 94.7% (active).

**Q.** With `Cc1nc(SCC(=O)c2cccs2)c2c3c(sc2n1)CCCC3` as the compound, how does the inhibition read?
**A.** Its inhibition is -1.14% (inactive).

**Q.** For `COC(=O)c1ccc(CNC(=O)c2ccc3c(c2)OCO3)cc1`, which inhibition is on record?
**A.** The inhibition was 55.5% (active).

**Q.** With `Cc1cc(C(=O)NC(C)Cc2ccc(Br)cc2)on1` (stereo unspecified) as the compound, how does the inhibition read?
**A.** The inhibition was 55.5% (active).

**Q.** Which inhibition does the source give for `Cc1cc(C)cc(OCCN(C)C(=O)Nc2ccc(F)cc2)c1` here?
**A.** The inhibition was 30.4% (inactive).

**Q.** With `COc1ccc(NC(=O)c2c[nH]c3c(c(C)nn3-c3ccccc3)c2=O)cc1` as the compound, how does the inhibition read?
**A.** Its inhibition is 67.8% (active).

**Q.** For `CCCCNC(=O)c1c(O)nc2sccn2c1=O`, which inhibition is on record?
**A.** Its inhibition is 33.8% (inactive).

**Q.** With `O=C(Nc1ccc(Oc2ccccc2F)cc1)C1CCN(C(=O)C2CCCO2)CC1` (stereo unspecified) as the compound, how does the inhibition read?
**A.** Its inhibition is “inactive”.

**Q.** With `O=C1OCC(CO)(CO)N=C1NNc1ccc([N+](=O)[O-])cc1` as the compound, how does the inhibition read?
**A.** Its inhibition is -25.1% (inactive).

**Q.** With `CC(NC(=O)c1cc(Br)ccc1O)c1ccccc1` (stereo unspecified) as the compound, how does the inhibition read?
**A.** Its inhibition is 17.3% (inactive).

**Q.** Which inhibition does the source give for `O=C(OCc1cc(-c2ccc(F)cc2F)on1)C1CC1` here?
**A.** Its inhibition is 38.6% (inactive).

**Q.** For `Clc1ccc(OCC2CCCNC2)c2ccccc12` (stereo unspecified), which inhibition is on record?
**A.** The inhibition was 77.8% (active).

**Q.** For `CCCNC(=O)C(C)NC(=O)c1ccc(Oc2ccc(F)cc2)cc1` (stereo unspecified), which inhibition is on record?
**A.** The inhibition was 62.5% (active).

**Q.** Which inhibition does the source give for `Cc1ccc(-c2nc(C)c(C(C)C)c(N3CCNCC3)n2)cc1` here?
**A.** Its inhibition is 44% (inactive).

**Q.** For `Cc1ccc(CSc2nc(=O)n3ccc(C)cc3n2)cc1`, which inhibition is on record?
**A.** Its inhibition is 24.5% (inactive).

**Q.** For `CCOC(=O)c1ccc(N2CN=c3sc(=Cc4ccccc4)c(=O)n3C2)cc1`, which inhibition is on record?
**A.** The inhibition was 88.9% (active).

**Q.** Which inhibition does the source give for `O=C(NS(=O)(=O)c1ccc(Cl)s1)c1sc2cc(Cl)ccc2c1Cl` here?
**A.** Its inhibition is 77.9% (active).

**Q.** With `COCC(=O)N1CCC(C(=O)Nc2cccc(-c3cccc(Cl)c3)c2)CC1` as the compound, how does the inhibition read?
**A.** The inhibition was “inactive”.

**Q.** Which inhibition does the source give for `CN(N=Cc1ccc([N+](=O)[O-])o1)c1ccccc1` here?
**A.** Its inhibition is -45.3% (inactive).

**Q.** Which inhibition does the source give for `CC(C)(C)c1ccc(Cn2cnc([N+](=O)[O-])n2)cc1` here?
**A.** Its inhibition is 65.2% (active).

**Q.** Which inhibition does the source give for `O=c1[nH]c2c(Cl)c(Cl)c(Cl)cc2o1` here?
**A.** Its inhibition is 31.7% (inactive).

**Q.** For `COc1ccc(C(=O)N2CCOC(CCc3ccccc3)C2)cc1F` (stereo unspecified), which inhibition is on record?
**A.** The inhibition was 57.4% (active).

**Q.** Which inhibition does the source give for `C(#Cc1ccccc1)CN1CCN(C/C=C/c2ccccc2)CC1` here?
**A.** Its inhibition is 80.2% (active).

**Q.** With `COCCCn1c(-c2ccc(C)cc2)nc2oc3ccccc3c(=O)c2c1=O` as the compound, how does the inhibition read?
**A.** The inhibition was 9.29% (inactive).

**Q.** For `Cc1ccc(CNc2ncnc3[nH]ncc23)o1`, which inhibition is on record?
**A.** Its inhibition is 99.6% (active).

**Q.** For `S=C(NCC1CCCO1)Nc1ccc(N2CCCCC2)cc1` (stereo unspecified), which inhibition is on record?
**A.** The inhibition was 60.7% (active).

**Q.** Which inhibition does the source give for `O=C(Nc1ccccc1)Nc1ccc(Cl)c(Cl)c1` here?
**A.** Its inhibition is 95.9% (active).

**Q.** Which inhibition does the source give for `Cc1oc(-c2ccc(C(F)(F)F)cc2)nc1CN(C)CC1COc2ccccc2O1` (stereo unspecified) here?
**A.** Its inhibition is 53.7% (active).

**Q.** For `CCn1nc(NC(C)=O)c2cc3ccc(C)cc3nc21`, which inhibition is on record?
**A.** Its inhibition is -33.9% (inactive).
